# In the library only some 11% were active in any assay of this set; here they are far more common.
# ALOX12 inhib – blocks human 12-lipoxygenase activity. AID 1452. 0.12% of 150,000 active. purified 12-hLO, xylenol orange hydroperoxide absorbance. Potency, µM (highest dose often 57.1 µM), inactives show at the highest dose activity change, negative = inhibition, actives largely listed as inhibitors. P18054; also: potency is read from the fitted curve at half-maximal effect; nearly all actives have a fitted effect of over 55% in size
#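 Lipoxygenase turnover measured by absorbance at 573 and 405 nm after Fe-XO development. Human 12hLO 150 nM, arachidonate 40 uM, pH 7.0 Hepes buffer with detergent; 15 min compound preincubation, 30 min reaction.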
# PNC assembly inh – perinucleolar compartment assembly inhibition; PC3M PTB-GFP, PNC prevalence imaging, 16 h; hits give low values; activity change (PNC), negative = inhibition, % at 10 µM; 3.1% of 140,000 active;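 active = readout at or below -70, meaning at least 70% loss of cells showing the perinucleolar compartment, a nuclear body marking cancer cells; inconclusive = readout between -30 and a set limit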;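 also: plate controls were DMSO wells for no effect and camptothecin positive control wells for full effect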
#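 Read-out is percentage of cells bearing a perinucleolar compartment, from automated 20x imaging of fixed, Hoechst-stained PC3M PTB-GFP cells. Cells were seeded 4 h, then exposed 16 h to compound (23 nl of library stock) in duplicate plates.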
# HPGD inh – inhibitors of human 15-hydroxyprostaglandin dehydrogenase (HPGD); purified HPGD, NADH fluorescence kinetic, PGE2 substrate; Potency, µM, inactives show top-dose activity change, negative = inhibition, hits mostly inhibitors; 4.3% of 150,000 active; AID 894; active = well fitted inhibition curve with a large enough effect, not every such curve was filed as active; inconclusive = small, poorly fitted or top-dose-only effect, or another doubt; inactive = no such curve, though single readings can be large or run the other way; also: potency is read from the fitted curve at half-maximal effect
# Target sequence (P15428 whole entry, looked up): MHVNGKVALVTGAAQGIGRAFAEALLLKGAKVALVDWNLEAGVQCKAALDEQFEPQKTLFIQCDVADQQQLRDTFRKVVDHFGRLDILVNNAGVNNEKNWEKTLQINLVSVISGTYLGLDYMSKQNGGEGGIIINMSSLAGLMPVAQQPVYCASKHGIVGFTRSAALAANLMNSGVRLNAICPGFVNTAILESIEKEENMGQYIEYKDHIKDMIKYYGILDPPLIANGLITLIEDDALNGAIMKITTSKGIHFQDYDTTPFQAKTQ
#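 20 nM HPGD preincubated 15 min at room temperature with compound in 50 mM Tris-HCl pH 8, 0.01% Tween 20. Started with 1 mM NAD+ and 30 uM prostaglandin E2; NADH fluorescence (360/450 nm) read 5 times over 30-s intervals, last minus first.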
# IMPase cell inh – IMPase inhibition in cells. inhibition (IP1 accumulation), % at 46.1 µM. CHO-M1 cells, IP1 accumulation, HTRF TR-FRET ratio. AID 901. 120,000 tested, under 10 active; active = well fitted curve in the direction sought with a large enough effect in the signal ratio, not every such curve was filed as active; inconclusive = small, poorly fitted or top-dose-only effect, or a change in a side signal; inactive = no such curve, though single readings can be large or run the other way; the % refers to the signal ratio;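 also: cells stimulated with carbachol in lithium chloride buffer; plate controls were DMSO basal wells for no effect and reference inhibitor wells for full effect; higher means more IMPase inhibition seen as more IP1 and lower FRET ratio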
# Target sequence (P97697 whole entry, looked up): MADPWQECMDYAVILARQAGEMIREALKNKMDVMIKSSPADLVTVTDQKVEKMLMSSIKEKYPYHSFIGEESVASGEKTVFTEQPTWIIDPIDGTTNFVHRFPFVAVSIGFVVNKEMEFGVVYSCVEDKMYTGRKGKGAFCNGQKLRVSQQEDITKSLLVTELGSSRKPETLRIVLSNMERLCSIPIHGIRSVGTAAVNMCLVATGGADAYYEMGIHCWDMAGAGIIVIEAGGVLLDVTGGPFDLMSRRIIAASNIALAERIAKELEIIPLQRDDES
#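 CHO-M1, 2000 cells/well, cultured 16–30 h; cpd up to 46 uM; carbachol (50 uM solution, stimulation buffer w/ 50 mM LiCl, pH 7.4), 30 min 37C; IP-One TR-FRET, 10 min RT; Ex 320/Em 665, 620; Hill-fit AC50.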
# IMPase Li cell – cell-permeable IMPase inhibitors with lithium potentiation. CHO-M1 cells, IP1 TR-FRET (IP-One), carbachol + lithium. Potency, µM (titrated, usually from 59.4 µM), inactives show top-dose activity, negative = IMPase inhibition, actives largely listed as inhibitors. 0.35% of 210,000 active. AID 1457;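 also: IP1 builds up when IMPase is blocked and the TR-FRET signal falls; potency is read from the fitted curve at half-maximal effect; plate controls were basal vehicle for no effect and high inhibitor control for full effect; nearly all actives have a fitted effect of over 50% in size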
#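 Concentration–response in CHO-M1 cells, lithium-potentiated; 30 min at 37C. IP1 detected by competitive TR-FRET after 10 min lysis at RT. Hill-fitted AC50.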
# ALDH1A1 inh – ALDH1A1 (human) enzyme inhibition | P00352 | Potency, µM (doses to about 75.3 µM), without a hit: at the top dose activity, negative = inhibition, usual class: inhibitors | AID 1030 | 7.3% of 220,000 active | Purified ALDH1A1, NADH fluorescence, propionaldehyde substrate; active = well fitted inhibition curve with a large enough effect, not every such curve was filed as active; inconclusive = small, poorly fitted or top-dose-only effect, or another doubt; inactive = no such curve, though single readings can be large or run the other way;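 also: potency is read from the fitted curve at half-maximal effect; plate controls were no enzyme wells and a reference inhibitor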
# Numbers without * were called inactive; ? = inconclusive; . = not tested or not shown; [ ] = remark or other dose. Unless noted, calls follow the shape of the dose curve; as a rule, active = well fitted curve in the direction sought with a large enough effect; inconclusive = small, poorly fitted or top-dose-only effect, or another doubt; inactive = no such curve, though single readings can be large; an effect the other way counts as inactive or inconclusive. Unless noted, % is scaled to controls: 0 for no effect and ±100 for the full control effect.
SMILES,ALOX12 inhib,PNC assembly inh,HPGD inh,IMPase cell inh,IMPase Li cell,ALDH1A1 inh
O=C(c1ccccc1-n1cccn1)N1CCc2c([nH]c3ccccc23)C1c1ccccn1 (configuration not stated),.,.,.,.,0%,-13%
O=C(O)CNS(=O)(=O)c1ccc(F)cc1,-2%,?,5%,-7,15%[38.3 µM],-5%
COc1ccc(NC(=O)CN(C)Cc2c(F)cccc2Cl)cc1S(=O)(=O)N1CCCCC1,.,.,.,.,11%,28µM*
CC(C)CN1C(=O)/C(=C/c2ccco2)NC1=S,?,?,?,.,0%,4µM*
CCCc1cc2c(n1CCc1ccc(Cl)cc1)C(C)C1CN(C(=O)c3ccccc3)C(C)(C(=O)OC)C21 (configuration not stated),-8%,.,-14%,.,6%,-11%
O=[N+]([O-])c1ccc(Cl)c(/C=N/n2c(C3CCCCC3)n[nH]c2=S)c1,3%,-19,0.63µM*,3,-8%[38.3 µM],?
CCOCCCNC(=O)CN1C(=O)CSc2cc(S(=O)(=O)N3CCCCCC3)ccc21,-1%,13,.,?,.,10µM*
O=C(c1cc([N+](=O)[O-])ccc1Cl)N1CCN(c2ccc([N+](=O)[O-])cc2)CC1,-2%,5,-26%,.,-4%,-5%
COC(=O)c1onc(-c2c(Cl)cccc2Cl)c1C(=O)OC,.,.,.,.,.,3%
O=C(CSc1ccc(-c2ccccc2)nn1)N1CCN(c2ccccc2)CC1,2%,-2,-9%,-7,0%,22µM*
Cc1ccc(C(C)C)c(OCc2ccc(C(=O)N/N=C/c3cccc(O)c3O)cc2)c1,-1%,0,-22%,.,16%,3%
CC(NC(=O)C1CCN(S(=O)(=O)c2cc([N+](=O)[O-])ccc2Cl)CC1)c1ccccc1 (configuration not stated),-2%,-16,-6%,.,6%,?
O=C(CSc1nnc(-c2cccs2)o1)N1CCCCC1,-1%,29,25µM*,2,-8%[38.3 µM],?
CCCCCCCCCCCCC/C=C\[C@@H](O)[C@H](CO)NC(C)=O,-2%,.,-9%,-1,7%,-1%
Cc1ccc(-n2c(=S)[nH]c3sc4c(c3c2=O)CCc2ccccc2-4)cc1,1%,41,.,-13,.,-6%
CCOC(=O)c1ccc(N=CC2=C(O)CC(C)(C)CC2=O)cc1,-7%,19,?,7,-15%[38.3 µM],?
CC1(C)S[C@H]2[C@@H](NC(=O)C(N)c3ccccc3)C(=O)N2[C@H]1C(=O)O (some centres not stated),1%,.,-29%,.,.,-5%
Fc1ccccc1-n1[nH]nnc1=S,-1%,35,25µM*,9,-3%[38.3 µM],2.2µM*
COc1ccc(NC(=O)CSc2nc(O)cc(=O)n2-c2ccccc2OC)cc1,7.1µM*,-11,-7%,6,13%[38.3 µM],4%
CCOC(=O)C1(Cc2ccccc2Cl)CCN(S(=O)(=O)N(C)C)CC1,.,.,.,.,10%,8.9µM*
COc1cccc(C2C3=C(CCCC3=O)Nc3[nH]n(-c4ccccc4)c(=O)c32)c1 (configuration not stated),.,.,.,.,11%,6%
O=C(CCn1c(=O)c2ccccc2n(CC(=O)NCCC2=CCCCC2)c1=O)NCc1ccco1,5%,?,-13%,8,4%[38.3 µM],16µM*
CCOC(=O)C1CCN(C(=O)c2cccc(Cl)c2)CC1,3%,17,3%,-14,30%[38.3 µM],3%
Cc1cc(Cl)ccc1Oc1ncnc2oc(-c3ccccc3)cc12,1%,-94*,?,-4,-2%[38.3 µM],?
COc1ccc(-c2nnc(OCc3ccccc3)c3ccccc23)cc1,-1%,-88*,-21%,3,40%,?
SMILES,ALOX12 inhib,PNC assembly inh,HPGD inh,IMPase cell inh,IMPase Li cell,ALDH1A1 inh
COc1ccccc1-c1nnc2sc(-c3cnccn3)nn12,-4%,-20,25µM*,12,8%[38.3 µM],?
COc1cc(-c2nc3cnccn3c2Nc2ccc3c(c2)OCCO3)ccc1O,1%,?,22µM*,-1[1.84 µM],24%[38.3 µM],-15%
CN(C)S(=O)(=O)c1cccc(NC(=O)CSc2nc3c(cc2C#N)C(=O)CC(C)(C)C3)c1,-1%,?,-3%,4,9%,1.4µM*
O=C(CCC(=O)OCC(=O)c1ccc([N+](=O)[O-])cc1)NC1CCCCC1,2%,29,-20%,.,2%,2.8µM*
CN(CCc1ccc(Cl)c(Cl)c1)CCN1CCCCCC1,-2%,.,1%,12,-1%,-6%
CC(C)CN1CC2(CCN(S(=O)(=O)c3ccccc3)CC2)C1,-6%,.,-8%,.,22%,3%
COc1ccc(OCC(=O)N2CCc3c([nH]c4ccccc34)C2c2ccccn2)cc1 (configuration not stated),.,.,.,.,18%,0.45µM*
O=S(=O)(NCCSc1ccc(Cl)cc1)c1ccc2c(c1)OCCO2,-10%,-4,-16%,3,2%[38.3 µM],14µM*
Cc1ccccc1Nc1c(-c2c(F)cccc2Cl)nc2ccc(Br)cn12,.,.,.,8,.,.
O=C(NCc1cccs1)c1ccc([N+](=O)[O-])cc1Cl,0%,-29,?,-3,0%,12%
O=C(c1cnn2c1NC(c1ccco1)CC2C(F)(F)F)N1CCN(c2cccc(Cl)c2)CC1 (configuration not stated),-16%,-22,-28%,8,23%,3.2µM*
COc1cccc(-n2nnc3c(=O)n(Cc4ccc(F)cc4)cnc32)c1,-11%,31,28µM*,0,2%[38.3 µM],4%
CC(C)(C)NC(=O)c1ccc2c(c1)N(CC(=O)N1CCN(c3ccccc3F)CC1)C(=O)C(C)(C)O2,-1%,24,-6%,-8,-1%[38.3 µM],14µM*
CCOc1ccc2nc(SCC(=O)Nc3cc4c(cc3C(C)=O)OCO4)[nH]c2c1,-5%,57,-24%,10,2%[38.3 µM],25µM*
CCOc1ncccc1C(=O)Nc1ccc(F)c(Cl)c1,.,.,.,.,-19%,-8%
CN(C)S(=O)(=O)c1cccc(C(=O)N(Cc2ccc(F)cc2)Cc2ccco2)c1,-11%,-24,-6%,15,-3%[38.3 µM],25µM*
O=C(/C(=C/O)N=Nc1ccccc1Cl)c1ccccc1,.,.,.,.,31%,7.9µM*
Nc1ccc2nc(-c3ccc(Cl)cc3)[nH]c2c1,3%,28,?,-19,10µM*,?
O=C(CCN1CCN(c2ccccc2)CC1)N/N=C/c1ccc(O)c(O)c1O,.,.,.,.,24%,4µM*
COc1ccccc1N1C(=O)S/C(=C\c2cc(C)n(C)c2C)C1=O,.,.,.,.,8%,14µM*
N=c1cc(C2(O)CCCCC2)n2c(nc3ccccc32)s1,0%,?,-15%,0,5%[38.3 µM],1%
Cc1ccc(C2=Nc3ccccc3N=C(c3ccc(F)cc3)C2)c(O)c1,.,.,.,-20,.,.
O=C(NCc1ccccc1)C1=C[C@@H](c2ccccc2)C[C@@H](OCc2ccc(CO)cc2)O1,.,.,.,.,-5%,32µM*
Cc1ccc(O)c(C(CC(=O)NCC2(c3ccccc3)CCCC2)c2ccccc2)c1 (configuration not stated),.,.,.,4,.,.
Cc1ccc(C)n1-c1c(C(=O)NN)cnn1-c1ccccc1,.,.,.,.,1%,3.2µM*

# Source: PubChem (National Center for Advancing Translational Sciences (NCATS))
